Pf Dd2 inh: qHTS Primary assay for Inhibitors of Plasmodium falciparum Dd2 growth in vitro; hit rate 4.3% among 120,000; AID 1347417, 2020; P. falciparum Dd2 growth, SYBR Green, 72 h; Potency, µM (doses to about 28.9 µM), actives largely listed as inhibitors; active means well fitted inhibition curve with a large enough effect; further: nearly all actives have a fitted effect of over 65% in size
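Infected erythrocytes (Dd2, 0.3% parasitemia, 2.5% hematocrit final) are added to compound in RPMI-1640/Albumax II medium, grown 72 h at 37C in low oxygen, then lysed with saponin/Triton-X containing SYBR Green and read by fluorescence.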
Hits are given with their value; n = inactive; [ ] = remark or other dose. The sample as a whole holds a higher share of hits than the screen did.

SMILES	Pf Dd2 inh
CC(=O)c1cc2c(cc1N/C(=N/S(=O)(=O)c1ccc(C)cc1)c1ccccc1)OCO2	n
COCCN1C(=O)c2ccccc2C(C(=O)Nc2ccc(OC)c(OC)c2)C12CCCC2 (configuration not stated)	n
COc1ccc(OCC(=O)N2CCN(C(=O)c3cc(OC)c(OC)c(OC)c3)CC2)cc1	n
CCn1c(C2CCN(C(=O)CCn3nnnc3C)CC2)nn(C)c1=O	n
CS(=O)(=O)c1ncc(Cl)c(C(=O)Nc2c(C(=O)Nc3ccccc3)oc3ccccc23)n1	n
COc1ccc(CN2CCCC(c3nn(-c4ccc(Cl)cc4)c(=O)[nH]3)C2)cc1 (configuration not stated)	n
Cc1cnc(C2CC2)n1CC1CCN(C(=O)C(C)C)CC1	n
CCN(CC)Cc1ccc2c(c1)CN(C(=O)COc1ccc(C)cc1)CCO2	2.82µM
COCCCNC(=O)CN1CCCc2nc(C3CC3)ncc2C1=O	n
CN1Cc2c(cc(N3CCOCC3)nc2-c2cccc(N[S+](C)(=O)[O-])c2)C1=O	n
C=CCn1c(-c2ccc(F)cc2)cn2cc(C(=O)N(C)CCO)nc2c1=O	n
COc1ccc(C2=NOC3(CCN(Cc4cc(C)on4)C3)C2)cc1 (configuration not stated)	n
CCOC(=O)c1ccc2c(c1)N(CC(=O)Nc1cc(F)ccc1F)C(=O)c1ccccc1S2	n
CC(CCc1ccccc1)NC(=O)Cn1ncc2c3ccccc3n(Cc3ccccc3F)c2c1=O (configuration not stated)	n
COc1ccc(OC)c(NC(=O)c2c(NCc3cccs3)sc3c2CCCCC3)c1	8.91µM
COCCN1C(=O)c2ccccc2C(C(=O)Nc2ccc(OC)cc2OC)C12CCCC2 (configuration not stated)	n
CCN(CC)CC[C@H]1CN(C(=O)c2ccc(F)cc2)CC[C@H]1CC(=O)O	n
CC(C)CCNC(=O)Cn1cc(S(=O)(=O)Cc2ccc(F)cc2)c2ccccc21	n
O=C(NC[C@H]1C[C@@H]2CCN1C[C@@H]2CN1CCC(Cc2ccccc2)CC1)Nc1ccccc1	n
CC(C)NC1CNC1	n
COc1ccc(C(=O)N2CC(Oc3ccccc3-c3nc(-c4ccccc4)no3)C2)cc1	0.89µM
CC(=O)N1c2ccc(S(=O)(=O)NCC3CCC(C(=O)Nc4ccc(F)cc4)CC3)cc2CC1C (configuration not stated)	n
CNC(=O)CCc1ccnc(N2CCCC2)c1	n
Cc1ccc(CN2CCC[C@H]2c2nc(-c3ccc(OC4CCCCC4)nc3)no2)cc1	n
COc1ccc(S(=O)(=O)c2c(Nc3ccc(C)cc3C)sc(C(=O)c3ccc(F)cc3)c2N)cc1	11µM
SMILES	Pf Dd2 inh
Cc1cc(OCCN2CCOCC2)c(C)c2c1CC[C@@H]([C@H](C)C(=O)N1CCCCC1)C2	11µM
O=C(COc1ccc(-c2nnc3n2CCCC3)cc1)N1CCN(c2ccc(F)cc2)CC1	3.16µM
CCCNC(=O)C1CCN(c2cc(C)nc3c(-c4ccc(OC)c(OC)c4)c(C)nn23)CC1	n
CC(C)NC(=O)N(C1CC1)C1CCOC2(CCN(C(=O)NCc3ccc(F)cc3)CC2)C1 (configuration not stated)	n
CN(Cc1cc2n(n1)CCCNC2)CC1COCCO1 (configuration not stated)	n
O=C(NCCC1CCN(C(=O)Nc2ccc(F)cc2F)CC1)c1cccc(F)c1	n
CCOc1c(Br)cc(C2CC(=O)Nc3cc4c(cc32)OCO4)cc1OC (configuration not stated)	3.16µM
COc1ccc(Cl)cc1NC(=O)CSC1=Nc2ccccc2C2=NC(CC(=O)NCc3cccs3)C(=O)N12 (configuration not stated)	11µM
Cc1ccc(NC(=O)N2CCC(CCNC(=O)c3n[nH]c4ccccc34)CC2)cc1F	4µM
O=C(NC1CCNCC1)C1CCN(c2nc(-c3ccccc3)nc3c2CCC3)CC1	n
CCOc1ccccc1NC(=O)Cn1c(=O)n(Cc2ccccc2)c(=O)c2c3c(sc21)CN(C(C)=O)CC3	n
Cc1nc2c(c(=O)[nH]1)CCN(CC1(O)CNCCOC1)CC2 (configuration not stated)	n
CC(C)CCN1C(=O)CC[C@]2(C(=O)NCc3cccs3)CCCC[C@@H]12	n
CC(C(=O)NC1CCCC1)[C@@H]1CC[C@@]2(C)CC[C@H](N[S+](C)(=O)[O-])[C@@H](C)[C@@H]2[C@H]1O (some centres not stated)	n
COC(=O)Cc1c(C)c2ccc3c(c2oc1=O)CN(Cc1ccccc1Cl)CO3	7.1µM
CCOc1ccc(C2c3c(-c4ccccc4O)n[nH]c3C(=O)N2Cc2cccnc2)cc1OC (configuration not stated)	n
C[C@@H](NC(=O)NC1(c2ccccc2)CCOCC1)c1onc(-c2cccnc2)c1C(=O)O	n
O=C(C1CC1)N1CCc2nc(-c3ccccc3)nc(-c3ccc(Cl)cc3)c2C1	n
COc1cccc(C(=O)NC2CCc3nnc(C4CC4)n3CC2)c1C (configuration not stated)	n
Cn1cccc1CN1CCC2(CC1)CNC(=O)c1ccccc1O2	n
CC(=O)Nc1ccc(C(=O)N2CCC3(CC2)CC(N[S+](C)(=O)[O-])c2ccccc23)cc1 (configuration not stated)	n
COc1ccc(C(=O)N[C@@H]2CCC[C@@H]2C(=O)NCCCn2cccn2)cc1	n
CC(=O)NC1(C)CCN(Cc2cnc(-c3cccc(N(C)C)c3)s2)CC1	n
CCc1nncn1C1CCN(C(=O)c2cccc(C)c2)CC1	n
FC(F)(F)Oc1cccc(CN2CCNc3cc(Nc4cccnc4)ncc3C2)c1	5.01µM
SMILES	Pf Dd2 inh
Cc1ccc(N2CCC(NC(=O)Cc3cccs3)C2=O)cc1C (configuration not stated)	n
Cc1noc(C)c1-c1cc2cc(C(C)C)oc2c(-c2c(C)noc2C)n1	n
COc1cccc(S(=O)(=O)N2CCCC(CO)CCNC(=O)CC2)c1 (configuration not stated)	n
O=C(Nc1ccc2ncnc(N3CCCCC3)c2c1)c1ccccc1Br	n
COc1ccc(F)cc1C(=O)N1CCC2(CC1)CNC(C(=O)O)C2 (configuration not stated)	n
CC(C)(C)C1CCc2nc(NC(=O)Cc3ccc(Cl)cc3)sc2C1 (configuration not stated)	10µM
CCCC1(CO)CCCN(Cc2nnc(-c3cccc(F)c3)o2)C1 (configuration not stated)	n
COc1cc2c(cc1OC)C(CNC(=O)c1cccc(F)c1)N(C(=O)Nc1ccc(C)cc1)CC2 (configuration not stated)	n
O=C(Cc1ccsc1)N1CCC(N2CC3CC(C2)[C@H]2CCCC(=O)N2C3)CC1 (some centres not stated)	n
COCC1CN(C)CC12CCN(C(=O)C1CC=CC1)CC2 (configuration not stated)	n
Cc1nc(CNC(=O)c2cccc(S(=O)(=O)N3CCC[C@H]3CO)c2)no1	n
CC1=C(C(N)=O)C(c2ccccc2F)n2nc(-c3ccc(Cl)cc3)nc2N1 (configuration not stated)	n
COc1cccc(S(=O)(=O)N2CCC3(CC2)CC(CC(=O)NC2CC2)CCO3)c1 (configuration not stated)	n
O=C(NCCc1ccccc1)c1ccc2c(c1)N(Cc1ccccc1F)C(=O)c1ccccc1S2=O (configuration not stated)	n
Cc1cccc(C(=O)N2[C@@H]3CC[C@H]2CC(NC(=O)c2cnc(C)cn2)C3)c1 (some centres not stated)	n
CCCCOCc1cc(CN2CCN(c3cccc(Cl)c3)CC2)c(O)c2ncccc12	1µM
Cc1ccc(CC(=O)NCc2nnc3cc(-c4nc(C(C)C)no4)ccn23)cc1	n
O=C(NCC(c1cccnc1)N1CCN(c2ccccc2F)CC1)C(=O)Nc1ccc(F)cc1F (configuration not stated)	3.2µM
COc1ccc(C2CC(=O)c3c([nH]c(C(=O)OC4CCC(C)CC4)c3C)C2)cc1OC (configuration not stated)	n
